Experimental data reported in PubChem BioAssay AID1030 (National Center for Advancing Translational Sciences (NCATS), 2008).
In all, about 220,000 compounds went through this assay and about 16,000 (7.3%) were called active. About 25% were inconclusive and are not listed. The call rests on the fitted dose curve; in most records, active means well fitted inhibition curve with a large enough effect (not every such curve was filed as active); inconclusive means small, poorly fitted or top-dose-only effect, or another doubt; inactive means no such curve, though single readings can be large or run the other way. Many of the other results were omitted from the sample, so actives are more common in it than they were.

target: Aldehyde dehydrogenase 1A1 (Homo sapiens) (UniProt P00352); test: qHTS Assay for Inhibitors of Aldehyde Dehydrogenase 1 (ALDH1A1); conditions: Purified ALDH1A1, NADH fluorescence, propionaldehyde substrate; series mostly up to 75.3 µM; activity, negative = inhibition: at the top concentration;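 on activity, negative = inhibition: plate controls were no enzyme wells and a reference inhibitor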
Sequence (P00352 whole entry, looked up): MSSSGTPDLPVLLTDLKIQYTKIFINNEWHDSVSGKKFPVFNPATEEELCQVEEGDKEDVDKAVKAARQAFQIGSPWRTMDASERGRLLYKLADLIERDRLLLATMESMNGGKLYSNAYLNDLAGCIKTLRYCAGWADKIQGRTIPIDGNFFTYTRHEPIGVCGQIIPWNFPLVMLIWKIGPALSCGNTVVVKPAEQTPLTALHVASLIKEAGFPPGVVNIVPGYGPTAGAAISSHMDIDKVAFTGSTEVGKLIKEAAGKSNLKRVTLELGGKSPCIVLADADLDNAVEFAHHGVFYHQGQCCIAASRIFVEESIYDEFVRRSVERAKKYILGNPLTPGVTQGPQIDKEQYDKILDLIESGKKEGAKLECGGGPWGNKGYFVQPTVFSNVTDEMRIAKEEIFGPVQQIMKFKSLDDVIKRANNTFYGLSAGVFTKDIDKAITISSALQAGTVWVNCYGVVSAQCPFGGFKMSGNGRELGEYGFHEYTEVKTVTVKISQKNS
Potency means the concentration at half of the fitted maximal effect.

SMILES | activity, negative = inhibition | Potency
CCCC(=O)Nc1cccc(NC(=S)NC(=O)C(C)Oc2ccc(Cl)cc2Cl)c1 (stereo not drawn) | – | 10 µM (active)
O=C(O)CSCC(=O)Nc1ccc(C(F)(F)F)cc1 | -4.77% (inactive) | –
COCOc1cc(OC)ccc1C(=O)/C=C/c1ccc([N+](=O)[O-])cc1 | -8.84% (inactive) | –
COc1c2c(cc3occ(-c4ccc5c(c4)OCO5)c(=O)c13)OC(C)(C)C=C2 | – | 14.1 µM (active)
COc1ccc(NC(=O)c2cccc(NC(=O)c3ccco3)c2)c(OC)c1 | 8.92% (inactive) | –
Cc1ccnc(Nc2nc3ccccc3s2)n1 | 3.21% (inactive) | –
COc1ccccc1CNC(=O)COc1ccc(C)nc1[N+](=O)[O-] | 8.34% (inactive) | –
CCN(CC)CCNc1nc(-c2ccc(OC(F)F)cc2)c(C)s1 | -2.65% (inactive) | –
CC(C)(C)c1cc(P(=O)(c2ccccc2)c2ccccc2)ccc1O | 2.97% (inactive) | –
O=C(Nc1ccc(Sc2ccc(Br)cc2)cc1)c1ccco1 | 2.02% (inactive) | –
Cc1cccc(N=Nc2c(C)[nH]n(-c3ccccc3)c2=O)c1 | 0.918% (inactive) | –
CCOC(=O)c1ccc(-c2ccc(C(=O)Nc3cccnc3)o2)cc1 | – | 22.4 µM (active)
CC(=O)Nc1cccc(-c2cnc3ccccc3n2)c1 | 3.58% (inactive) | –
CCOC(=O)C1(Cc2cccc(OC)c2)CCN(Cc2csc(C(C)=O)c2)CC1 | -5.22% (inactive) | –
Cc1ccc(NC(=O)c2csc3c2CCCC3)cc1 | – | 20 µM (active)
NC1=C([N+](=O)[O-])C(c2ccccc2)C2=C(CCCC2=O)O1 (stereo not drawn) | -2.58% (inactive) | –
Cc1nnc(SCC(=O)N2c3ccccc3C(C)(c3ccc(Cl)cc3)CC2(C)C)s1 (stereo not drawn) | 3.67% (inactive) | –
COc1ccc(CC2(CO)CCN(Cc3cnn(C)c3)CC2)cc1 | 13.9% (inactive) | –
CCOC(=O)/C(C#N)=C\c1c(C)cc(C)c(COC(C)=O)c1C | 1.88% (inactive) | –
Cc1oc(-c2ccccc2Cl)[n+]([O-])c1C | – | 22.4 µM (active)
CCCCCCCCCCCCC(NC(C)=O)(C(=O)OCC)C(=O)OCC | – | inactive
C=CCC(CC=C)(C(N)=O)c1ccccc1 | 0.196% (inactive) | –

SMILES | activity, negative = inhibition | Potency
CC(C)OCCCNC(=O)c1cc(Sc2ccc(F)cc2)nc2ccccc12 | -5.97% (inactive) | –
Cc1ccc(C2=NN(C(=O)COc3ncnc4ccccc34)C(c3ccco3)C2)cc1 (stereo not drawn) | 5.79% (inactive) | –
COc1ccc2c(c1)O[C@@H](c1ccc3c(c1)OCO3)[C@H](OC(=O)NCc1ccco1)C2=O | -7.76% (inactive) | –
O=C(CCS(=O)(=O)c1ccccc1Cl)Nc1ccc(S(=O)(=O)Nc2ncccn2)cc1 | 9.04% (inactive) | –
CCOC(=O)N1CCN(C(=O)Cc2ccc(-n3c(=S)[nH]c4ccccc4c3=O)cc2)CC1 | -10.4% (inactive) | –
O=C(CSc1nnc2scc(-c3ccc(F)cc3)n12)NCc1ccco1 | -5.13% (inactive) | –
COc1ccc(-c2[nH]nc3c2C(c2ccncc2)C(C#N)=C(N)O3)cc1 (stereo not drawn) | -6.31% (inactive) | –
Cc1nn(CCOc2ccc(Br)cc2)c(C)c1[N+](=O)[O-] | 7.31% (inactive) | –
C=CCN(CC=C)S(=O)(=O)c1ccc(C(=O)Nc2nc3c(s2)CCc2ccccc2-3)cc1 | 2.39% (inactive) | –
COc1ccccc1C(=O)N1CC2(C)CC1CC(C)(C)C2 (stereo not drawn) | -6.45% (inactive) | –
OC1CSc2nc3ccccc3n2C1 (stereo not drawn) | 16.1% (inactive) | –
O=C(NNc1ccccn1)c1ccc(Cl)nc1 | -11.2% (inactive) | –
CC1(C)CC(=O)C(C=NCc2cccnc2)=C(O)C1 | -3.28% (inactive) | –
Cc1ccc2c(Cl)c(C(=O)Nc3nn[nH]n3)sc2c1 | 0.398% (inactive) | –
CSc1c(SCc2ccccc2)cnn(Cc2ccccc2)c1=O | – | 11.2 µM (active)
CC(C)=C1SC(N2CCN(c3cccc(C)c3)CC2)=NC1=O | -4.12% (inactive) | –
CNCC(O)CN1CCN(c2ccccc2OC)CC1 (stereo not drawn) | 3.3% (inactive) | –
CCOC(=O)C1CCc2nc3ccccc3c(=O)n21 (stereo not drawn) | 12.2% (inactive) | –
Nc1c(C(=O)NCc2ccccc2)nnn1Cc1cccc(Cl)c1 | 14.8% (inactive) | –
CCn1c(SCC(=O)N(C)C2CCS(=O)(=O)C2)nnc1-c1cccs1 (stereo not drawn) | -6.37% (inactive) | –
O=C(c1cc(=O)c2ccccc2o1)N1CCN(c2ccccc2)CC1 | -7.27% (inactive) | –
Cn1c(-c2ccc(F)cc2)cnc1SCC(=O)NCc1ccco1 | – | 22.4 µM (active)

SMILES | activity, negative = inhibition | Potency
CC(=O)NC(Cc1c[nH]c2ccccc12)C(=O)O (stereo not drawn) | 9.05% (inactive) | –
COc1cc(SC#N)ccc1N=Cc1c(C)[nH]n(-c2ccc(C)cc2)c1=O | – | 0.631 µM (active)
CCOC(=O)C1=C(C)N=C2c3ccccc3C(=O)C2C1c1ccc(Br)cc1 (stereo not drawn) | 15.5% (inactive) | –
O=C(Cn1cnc([N+](=O)[O-])n1)NCCc1ccccc1 | -2.11% (inactive) | –
CC1CCCCC1NC(=O)CCS(=O)(=O)c1cccc2nonc12 (stereo not drawn) | – | 10 µM (active)
COc1ccc(N2CCN(CCCNC(=O)C3CCN(S(=O)(=O)N4CCOCC4)CC3)CC2)cc1 | 6.15% (inactive) | –
Oc1ccc(N=Nc2nccs2)c(O)c1 | -8.35% (inactive) | –
CC(=O)c1c(C)[nH]c(C(=O)Nc2cc(S(=O)(=O)N(C)C)ccc2C)c1C | -7.28% (inactive) | –
Cc1onc(C(=O)NCc2ccc(F)cc2)c1[N+](=O)[O-] | 17% (inactive) | –
Cc1ccccc1-n1cc(CNC(=O)CC2C(=O)NCCN2C/C=C/c2ccccc2)cn1 (stereo not drawn) | 7.17% (inactive) | –
O=C(O)Cc1ccc(NCc2ccccc2Cl)cc1 | 9.94% (inactive) | –
CC(=O)/C(C)=N/O | 4.95% (inactive) | –
COc1ccccc1N1CCN(CCCCOc2ccc(F)cc2)CC1 | – | 25.1 µM (active)
CN(CC(=O)N1CCN(c2ccccc2)CC1)S(=O)(=O)c1cccs1 | 7.8% (inactive) | –
CCN1CCN(C(=O)c2ccc(CN(c3ccc(C)c(C)c3)S(C)(=O)=O)cc2)CC1 | -0.172% (inactive) | –
CC(=O)Nc1ccc(S(=O)(=O)Oc2ccc(/C=N/N=C3/NC(=O)C(CC(=O)O)S3)cc2)cc1 (stereo not drawn) | 1.77% (inactive) | –
CC(C)CC[n+]1ccn(C2=C([O-])c3ccccc3C(=O)/C2=N\S(=O)(=O)c2ccccc2)c1 | – | 8.91 µM (active)
O=C(Nc1ccccc1N1CCCCC1)c1cccc(F)c1 | -9.96% (inactive) | –
Cc1nn(C)c(C)c1S(=O)(=O)N1CCC(CO)(Cc2ccc(Cl)cc2)CC1 | 7.34% (inactive) | –
CC(C)(O)C#Cc1ncc(C(F)(F)F)cc1Cl | 8.76% (inactive) | –
Cc1ccc(-c2csc(NC(=O)Cn3[nH]c(=O)c4ccccc4c3=O)n2)cc1 | 3.41% (inactive) | –
COc1ccc(N2CCN(Cc3ccc(Br)s3)CC2)cc1 | – | 25.1 µM (active)

SMILES | activity, negative = inhibition | Potency
Cn1cnc([N+](=O)[O-])c1Nc1ccccc1O | 2.48% (inactive) | –
CC(NC(=S)NC1CCCCC1)C(c1ccccc1)N1CCOCC1 (stereo not drawn) | 13.9% (inactive) | –
Cc1cc(C(=O)COC(=O)c2cccs2)c(C)n1-c1c(C)n(C)n(-c2ccccc2)c1=O | – | 20 µM (active)
CC(=O)[C@H](C(c1ccccc1)N1CCOCC1)N1CCOCC1 (stereo partly drawn) | -3.8% [at 13.5 µM] (inactive) | –
Cc1ccnc2nc(C(=O)Nc3nnc(-c4ccccc4)o3)nn12 | 8.11% (inactive) | –
CCNc1ccc(C(=O)OCC(=O)N2c3ccccc3NC(=O)C2(C)C)cc1[N+](=O)[O-] | – | 11.2 µM (active)
Cc1c(O)c(Br)c(C)c(O)c1Br (tested in a mixture with another compound) | – | 1.12 µM (active)
CCc1ccc(C2C(C#N)=C(N)Oc3n[nH]c(CC(=O)OC)c32)cc1 (stereo not drawn) | -2.99% (inactive) | –
COc1ccc(/C(C)=N/Nc2cc(C(F)(F)F)ccc2Cl)c(OC)c1 | 15% (inactive) | –
NC(=O)N1CCc2ccccc21 | -0.487% (inactive) | –
CCOC(=O)c1c(N)nn(C(=O)c2ccccc2)c1-c1ccccc1 | 6.37% (inactive) | –
Cc1ccc(CNC(=O)CCNS(=O)(=O)c2ccc(Br)s2)cc1 | -6.51% (inactive) | –
COc1ccc(NC(=O)C(C)SCc2ccccc2)cc1 (stereo not drawn) | 1.4% (inactive) | –
CC(=O)Nc1cccc([N+](=O)[O-])c1 | 2.07% (inactive) | –
Cc1nc(NC(=O)CN(C)S(=O)(=O)c2ccc(Cl)cc2)sc1C | 3.59% (inactive) | –
Cc1ccc(OCC(=O)N2CCN(C(=O)c3cccnc3)CC2)cc1 | -3.66% (inactive) | –
O=C(CSc1nnc(-c2ccncc2)n1C1CCCCC1)Nc1ccccc1 | 1.01% (inactive) | –
COc1cc(OC)cc(C(=O)NCCSCc2ccco2)c1 | 5.75% (inactive) | –
Cc1cc(C)cc(NC(=S)NCc2ccc(F)cc2)c1 | -1.59% (inactive) | –
O=C(/C=C/Sc1ncn[nH]1)c1ccc(Cl)cc1 | – | 8.91 µM (active)
Cc1ccc(NC(=O)C2CCCN(S(=O)(=O)c3c(C)noc3C)C2)c(C)c1 (stereo not drawn) | 8.3% (inactive) | –
CNC(=O)COc1ccc(S(=O)(=O)Nc2ccccc2)cc1 | -2.45% (inactive) | –

SMILES | activity, negative = inhibition | Potency
Cc1ccccc1-n1nnnc1SCCCC(=O)c1ccc(F)cc1 | – | 0.0794 µM (active)
Oc1ccccc1N1CCN(C(=S)NCc2ccccc2)CC1 | -6.52% (inactive) | –
CC1=C(C(N)=O)C(c2ccc3c(c2)OCO3)n2nc(-c3cccc(C)c3)nc2N1 (stereo not drawn) | – | 3.55 µM (active)
CC(OC(=O)c1ccccc1N1C(=O)C2C3CCC(C3)C2C1=O)C(=O)c1ccccc1 (stereo not drawn) | 20.1% (inactive) | –
CCCCN(CC)CCNC(=O)CCNC(=O)Cn1ccc2ccccc2c1=O | 1.61% (inactive) | –
CCC(=O)c1ccc(OCC(O)CN2CC(C)OC(C)C2)cc1 (stereo not drawn) | -13.7% (inactive) | –
COc1ccc(C2C(C#N)=C(N)N(c3ncn[nH]3)C3=C2C(=O)CCC3)cc1 (stereo not drawn) | -2.36% (inactive) | –
CC(=O)c1c(C)[nH]c(C(=O)OCC(=O)NCCC(C)C)c1C | -2.21% (inactive) | –
CCc1ccc(OCC(=O)OCC(=O)c2c(N)n(C)c(=O)n(C)c2=O)cc1 | 0.715% (inactive) | –
COc1ccc(Cl)cc1NC(=O)CNc1ccccc1F | – | 31.6 µM (active)
COc1ccc(OC)c(S(=O)(=O)NCCC(C)C)c1 | – | 14.1 µM (active)
NC(=O)c1ccc(NC(=O)COC(=O)C(Cc2ccccc2)NC(=O)c2ccccc2)cc1 (stereo not drawn) | – | 0.891 µM (active)
O=C(CN1CCN(C/C=C/c2ccccc2)CC1)Nc1ccc(F)cc1F | 9.94% (inactive) | –
CC(c1ccco1)N(C(=O)COc1ccccc1[N+](=O)[O-])c1ccccn1 (stereo not drawn) | -2.13% (inactive) | –
O=C1c2ccccc2C(=O)N1CCC(O)C[N+](=O)[O-] (stereo not drawn) | – | 22.4 µM (active)
O=C(Nc1ccccc1N1CCN(c2ccccc2)CC1)c1cccc(F)c1 | -8.56% (inactive) | –
CCOc1ccc(-n2c(SCC(=O)NC3CCS(=O)(=O)C3)nnc2-c2cccnc2)cc1 (stereo not drawn) | -0.699% (inactive) | –
Cc1ccc(S(=O)(=O)Nc2nc(N)n(-c3ccccc3)n2)cc1 | -1.7% (inactive) | –
Cc1ccc(C(=O)N/C(=C/c2cccs2)C(=O)NCC2CCCO2)cc1 (stereo not drawn) | -7.6% (inactive) | –
CCCCCCCC/C=C\CCCCCCCC(=O)NCC(=O)O | 4.06% (inactive) | –
